Screening results: PubChem, National Center for Advancing Translational Sciences (NCATS)
This is a sample that favours compounds with a hit; in the whole collection about 9.5% have one here.
Tau fluor cs – counter-screen for tau fibril formation inhibitors; tau K18 P301L Alexa594 fluorescence, heparin fibrillization; Potency, µM (titrated, usually from 57.7 µM), inactives show top-dose activity change, negative = decrease; hit rate 0.93% among 280,000; further: nearly all actives have a fitted effect of over 55% in size
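Human tau K18 P301L (15 uM unlabeled, 0.24 uM Alexa 594-labeled) in 100 mM sodium acetate pH 7 with 20 uM heparin, 6 hr at 37 C. ThT 30 uM added, 1 hr ambient; Alexa 594 FP and total fluorescence read at 555/632 nm.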
NPSR antag – neuropeptide S receptor (human) antagonism, cAMP. Q6W5P4. CHO-NPSR cells, cAMP TR-FRET, antagonist mode. Potency, µM (doses to about 38.3 µM), for the others: top-dose activity change, negative = inhibition, most hits filed as inhibitors. hit rate 1% among 220,000. AID 1461; further: nearly all actives have a fitted effect of over 50% in size
Target sequence (Q6W5P4 whole entry, looked up): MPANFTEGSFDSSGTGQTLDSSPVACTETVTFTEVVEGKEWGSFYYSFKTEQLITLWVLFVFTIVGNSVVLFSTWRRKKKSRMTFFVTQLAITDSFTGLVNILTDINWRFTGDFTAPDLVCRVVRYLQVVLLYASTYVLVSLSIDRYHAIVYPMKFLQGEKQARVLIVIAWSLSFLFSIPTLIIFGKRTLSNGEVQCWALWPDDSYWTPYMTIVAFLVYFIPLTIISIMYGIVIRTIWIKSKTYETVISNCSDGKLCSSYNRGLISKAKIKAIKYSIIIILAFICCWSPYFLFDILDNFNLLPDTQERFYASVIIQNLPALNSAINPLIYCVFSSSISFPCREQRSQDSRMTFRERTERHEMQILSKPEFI
Tau fibril FP – blocks human tau fibril formation measured by polarization; K18 P301L tau heparin fibrillization, Alexa594 FP, 6 h; Potency, µM (titrated, usually from 57.7 µM), for inactives: at the highest dose activity, negative = inhibition, usual class: inhibitors; hit rate 0.39% among 280,000; further: nearly all actives have a fitted effect of over 55% in size
Target sequence (P10636 561-689 P618L limits assumed): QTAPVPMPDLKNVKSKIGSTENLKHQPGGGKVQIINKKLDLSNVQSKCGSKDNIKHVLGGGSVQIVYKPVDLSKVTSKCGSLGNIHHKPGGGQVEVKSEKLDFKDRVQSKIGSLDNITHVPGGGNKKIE
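Recombinant K18 P301L […], labeled with Alexa 594 at 0.24 uM over 15 uM unlabeled; heparin inducer 20 uM final; 37 C, 6 hr; FP endpoint.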
ALDH1A1 block – ALDH1A1 (human) enzyme inhibition; hit rate 7.3% among 220,000; Purified ALDH1A1, NADH fluorescence, propionaldehyde substrate; AID 1030; Potency, µM (series often up to 75.3 µM), without a hit: at the highest dose activity, negative = inhibition, actives largely listed as inhibitors; active means well fitted inhibition curve with a large enough effect, not every such curve was filed as active; inconclusive means small, poorly fitted or top-dose-only effect, or another doubt; inactive means no such curve, though single readings can be large or run the other way;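 further: plate controls were no enzyme wells and a reference inhibitor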
HPGD inh – blocks human HPGD enzyme activity. AID 894. P15428. purified HPGD, NADH fluorescence kinetic, PGE2 substrate. Potency, µM, for inactives: at the highest dose activity change, negative = inhibition, hits mostly inhibitors. hit rate 4.3% among 150,000; active means well fitted inhibition curve with a large enough effect, not every such curve was filed as active; inconclusive means small, poorly fitted or top-dose-only effect, or another doubt; inactive means no such curve, though single readings can be large or run the other way
Target sequence (P15428 whole entry, looked up): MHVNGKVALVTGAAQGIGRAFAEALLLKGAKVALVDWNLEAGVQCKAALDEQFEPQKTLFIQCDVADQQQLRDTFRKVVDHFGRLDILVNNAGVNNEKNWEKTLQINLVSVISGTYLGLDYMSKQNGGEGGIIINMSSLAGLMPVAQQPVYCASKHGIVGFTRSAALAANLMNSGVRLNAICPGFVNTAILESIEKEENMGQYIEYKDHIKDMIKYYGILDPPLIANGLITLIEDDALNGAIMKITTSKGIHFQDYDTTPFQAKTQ
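NADH formation kinetics: reaction with 30 uM PGE2 and 1 mM NAD+ (final), 20 nM enzyme, Tris-HCl pH 8 with Tween 20, after 15 min compound preincubation at room temperature. Fluorescence change, last versus first of five reads.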
Tau ThT inhib – blocks human tau fibril formation measured by thioflavin T. recombinant tau K18 P301L (four-repeat tau fragment), heparin-induced fibrillization, ThT fluorescence. Potency, µM (titrated, usually from 57.4 µM), for inactives: at the highest dose activity, negative = inhibition, actives largely listed as inhibitors. hit rate 2.1% among 270,000. AID 1460; further: nearly all actives have a fitted effect of over 55% in size
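In this qHTS, human K18 P301L tau is incubated with compound and heparin for 6 hr at 37 C, and Thioflavin T fluorescence then reports fibril load.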
Active calls of the source: *; ? = inconclusive; . = not tested or not shown; ! = not active in a repeat; [ ] = another dose, or the depositor's remark. Unless noted, the call rests on the fitted dose curve; in most records, active means well fitted curve in the direction sought with a large enough effect; inconclusive means small, poorly fitted or top-dose-only effect, or another doubt; inactive means no such curve, though single readings can be large; an effect the other way counts as inactive or inconclusive. Unless noted, on the % scale 0 is the no-effect control and ±100 the full control effect; potency means the concentration at half of the fitted maximal effect.

SMILES | Tau fluor cs | NPSR antag | Tau fibril FP | ALDH1A1 block | HPGD inh | Tau ThT inhib
CCOCCCNC(=O)C(c1ccc(OC)cc1)N(Cc1ccc2c(c1)OCO2)C(=O)c1ccccc1O (stereo unspecified) | -16.3% | -31.1% | -2.2% | 2µM* | . | -14.7%
CCOC(=O)c1cc(-c2cccc([N+](=O)[O-])c2)nc2[nH]c(=O)[nH]c(=O)c12 | -20.1% | -7.4% | -0.5% | 14.1µM* | . | ?
CC(=O)C(Sc1nc(-c2ccccc2Cl)nc2c1c(=O)n(C)c(=O)n2C)C(=O)N(C)C (stereo unspecified) | -0.4% | . | -1.2% | . | . | -3.4%
CC(C)[C@@H](OCc1ccccc1)[C@H](C)CO/N=C1/[C@H]2OC2[C@@H](O)[C@H]2[C@H]1CCn1c(=O)n(-c3ccccc3)c(=O)n12 (stereo partly specified) | -3.5%[11.6 µM] | . | -5.4%[11.6 µM] | -11.1%[13.5 µM] | . | -11.2%[11.5 µM]
Cc1ccc(S(=O)(=O)NC2=C(N3CCN(c4ccccc4F)CC3)C(=O)c3ccccc3C2=O)cc1 | ? | -25.8%[46.1 µM] | 4.2% | ? | -11.1% | 15.8µM*
CCNc1nc(NC(N)=S)nc(NC(C)(C)C)n1 | -13.2% | 16.6% | -5.8% | ? | . | -11.8%
COc1ccc(NC(=O)c2cc3ccc4c5ccccc5[nH]c4c3cc2O)cc1 | 3.16µM*[quencher] | -6.2% | 10.0% | 4.0% | . | 2.24µM*
CCn1c(SCC(=O)N2CCCCC2)nc2c(c1=O)SC(C)C2 (stereo unspecified) | -4.6% | -3.0%[46.1 µM] | -13.1% | 22.4µM* | -19.4% | -9.7%
Nc1cc2c(cc1O)CCCC2 | -27.3% | -5.3% | -11.6% | 2.24µM* | . | ?
CC1=C(C(=O)Nc2ccccc2)C(c2ccccc2[N+](=O)[O-])NC(=O)N1 (stereo unspecified) | ? | -5.5% | ? | ? | . | 25.1µM*
COc1ccc(CS(=O)(=O)/C(Cl)=C(/Cl)C(=O)Nc2ccc(OC)nc2)cc1 | -28.4% | 6.31µM* | ? | 1.58µM* | -8.7% | 7.94µM*
O=C(Nc1ccc(Br)c(Cl)c1)C1CC1 | -18.5% | 14.2%[46.1 µM] | -6.2% | -12.7% | 17.8µM* | -12.7%
COC(=O)c1oc2c(c1C)C(=O)CC(C)(C)C2 | 2.9% | 15.7% | -1.1% | ? | . | 2.7%
COc1ccc(-c2nnnn2-c2ccccc2OC)cc1 | 1.6% | 7.1% | 1.4% | 7.94µM* | 1.3% | -2.1%
Cc1csc(NC(=O)c2cc3c(s2)CCC3)n1 | -6.2% | 6.2%[46.1 µM] | -8.5% | ? | 7.94µM* | -20.9%
COc1cccc2cc(C(=O)NCc3ccco3)c(=O)oc12 | -7.5% | 6.9% | 0.1% | ? | -25.5% | -1.7%
O=C(NNC(=S)Nc1cccc(C(F)(F)F)c1)c1cccc(Cl)c1 | ? | 7.2% | 13.8% | 22.4µM* | -8.1% | ?
O=C(O)[C@@H]1[C@@H](C(=O)O)[C@@]23CCCC2=C2CC[C@@]3(C(=O)O)[C@@]3(C(=O)O)C[C@@]213 | . | . | . | 3.2%[13.5 µM] | -7.8% | .
O=C(Nc1cccc(F)c1)N1CC[C@@]2(CCCN(C(=O)c3cc(C(F)(F)F)cc(C(F)(F)F)c3)C2)C1 | . | . | . | 4.5% | -4.4% | .
O=[N+]([O-])c1cc(/C=N/n2c(-c3ccncc3)n[nH]c2=S)ccc1Cl | ? | 16.7% | 0.1% | ? | . | ?
COc1ccc(CNC(=O)c2c(-c3cc(Cl)c(OC)c(Cl)c3)noc2C)cc1 | ? | -30.0%[46.1 µM] | -1.9% | 0.0447µM* | -6.8% | -15.3%
CC(=O)NCCNc1ncnc2ccc(-c3ccccc3C(F)(F)F)cc12 | . | . | . | -7.6% | . | .
COc1ccc(OC)c(CN2CCN(C(=O)c3cccc4ccccc34)CC2)c1 | -2.9% | -20.5%[46.1 µM] | 7.2% | 25.1µM* | -12.8% | -8.0%
CCOC(=O)c1sc(=NC(=O)c2ccc(C)cc2)n(C)c1C | -5.3% | ? | ? | ? | . | -12.4%
CCOC(=O)c1cccc(NC(=O)c2cccnc2)c1 | -1.9% | -6.8%[46.1 µM] | 2.5% | -0.7% | -9.5% | 4.7%
SMILES | Tau fluor cs | NPSR antag | Tau fibril FP | ALDH1A1 block | HPGD inh | Tau ThT inhib
Cc1ccc(N=Cc2ccc(N(C)C)cc2)cc1C | -0.7% | 10.7% | 1.6% | 0.562µM* | . | -4.7%
CC(c1ccccc1)n1cc(C(=O)NCc2ccccn2)nn1 (stereo unspecified) | -5.1% | 7.2%[46.1 µM] | -0.8% | 1.6% | -3.9% | -11.5%
COc1cc(-c2noc(-c3ccc(N4CCN(C)CC4)c([N+](=O)[O-])c3)n2)cc(OC)c1OC | -22.9% | . | -6.1% | . | . | -6.9%
CCN(CC)c1ccc(C2C(C(=O)OC)=C(C)NC(C)=C2C(=O)OC)cc1 | -2.3% | ? | -0.5% | ? | ? | -4.2%
O=C(CP(=O)(c1ccccc1)c1ccccc1)Nc1cccc(CP(=O)(c2ccccc2)c2ccccc2)c1 | -4.6% | ? | 0.2% | . | . | -8.8%
CC/C=C\C/C=C\C/C=C\CCCCCCCCCCCC(=O)O | 3.6% | . | -3.2% | 22.4µM*! | -17.9% | ?
CCOC(=O)c1[nH]c(C)c(CCC(=O)Nc2cc(C)ccc2OC)c1C | -9.4% | . | -8.8% | . | . | 2.6%
C[C@@](N)(Cc1c[nH]c2ccccc12)C(=O)O | . | . | . | -2.5%[13.5 µM] | -0.9% | .
O=C(c1ccccc1OCc1ccccc1Br)N1CCN(c2ncccn2)CC1 | 1.1% | -28.5%[46.1 µM] | -5.5% | ? | -27.0% | -2.5%
Clc1nc(-c2cccnc2)nc2scc(-c3ccccc3)c12 | -3.8% | -34.4% | -7.9% | ? | 20µM* | ?
CC(C)=CCC/C(C)=C/COc1c2occc2cc2ccc(=O)oc12 | -24.4% | . | -13.0% | 8.91µM* | ? | -15.3%
COc1ccc(-c2cc(=O)n(-c3ccc([N+](=O)[O-])cc3)[nH]2)cc1 | ? | -16.4% | 1.1% | -6.7% | -19.9% | 11.2µM*
O=C(c1ccccc1Cl)N1CCC(c2nc3ccccc3s2)CC1 | -8.3% | . | 2.8% | . | . | -14.8%
CCOc1ccc(NC(=O)CCn2cccn2)cc1 | 7.4% | . | 4.9% | . | . | -2.6%
COCCn1c(SCC(=O)N2CCCc3ccccc32)nc2c(c1=O)SC(C)C2 (stereo unspecified) | 5.8% | -20.2%[46.1 µM] | -0.9% | 20µM* | -19.1% | 4.8%
COc1ccccc1/C=C(/CC(=O)NCc1ccc2c(c1)OCO2)c1nc2ccccc2s1 | -11.2% | -28.9% | 12.4% | 1.41µM* | -13.4% | -3.3%
O=C(Nc1nnc(COc2ccc(Cl)cc2)s1)c1ccco1 | -23.9% | 4.1% | ? | 3.16µM* | . | 31.6µM*
CCC(C)NC(=O)CSc1nnc(-c2c[nH]c3ccccc23)o1 (stereo unspecified) | -4.2% | -1.6% | -5.8% | 3.2% | . | 4.4%
CCN(CC)c1ccc(NS(=O)(=O)c2cc3[nH]c(=O)c(=O)[nH]c3cc2C)c(C)c1 | -23.2% | . | 5.3% | . | . | ?
COc1ccc(NC(=O)c2oc3c(c2C)-c2nn(Cc4c(F)cccc4Cl)cc2CC3)c(OC)c1 | -10.3% | . | -6.7% | . | . | -15.6%
Cc1ccc(S(=O)(=O)C2(C(=O)N3CCCCC3C)CC2)cc1 (stereo unspecified) | 1.6% | -2.3%[46.1 µM] | -0.8% | ? | -13.2% | -4.3%
